In ChEMBL document CHEMBL4513216, “Probing the Open Global Health Chemical Diversity Library for Multistage-Active Starting Points for Next-Generation Antimalarials” (ACS Infect Dis, 2020):
About 8,600 (12%) of roughly 69,000 compounds showed an effect of 50% or more. This is one part of a sample in which strong results are shown more often than they occur.

The compounds below were run on Plasmodium berghei (assay: Screen against P. berghei liver stage (PbLuc), transformed with Luciferase, at 10uM). Conditions: tested at 10 uM.
Assay type: functional, HepG2

Row | SMILES | INHIBITION
1 | CCOc1ccc(Cl)c(C(=O)N2CCN(c3cnccn3)CC2)n1 | 52.7%
2 | Cc1nccn1CC1CCCN1S(=O)(=O)Cc1cccc(C#N)c1 (stereo not drawn) | 45.7%
3 | COc1ccccc1OCCCN1CC=C(c2cnn(C)c2)CC1 | 30.1%
4 | COc1ccccc1CC(=O)N1CCC(OCc2cccnc2)CC1 | -37.2%
5 | O=C(NCCn1nc(C2CCNC2)c2cccnc21)c1ccccn1 (stereo not drawn) | 3.91%
6 | CC(O)CN(C(=O)NC1CC1)C(C)C (stereo not drawn) | 55.4%
7 | CCOCc1ncn2c1CN(C(=O)c1ccoc1)CC2 | 39.2%
8 | Cc1ccccc1CN(C)C(=O)CCc1nc(-c2nnc[nH]2)no1 | 13.7%
9 | O=C(NCc1ccccc1)c1nn(C2CCS(=O)(=O)C2)c2c1CCCC2 (stereo not drawn) | 20.1%
10 | CN(C)CCN1CCCC12CCN(C(=O)c1ccoc1)CC2 | -44.2%
11 | COc1ccc(OC)c(C(C(=O)O)N2CCSCC2)c1 (stereo not drawn) | 17%
12 | O=C1O[C@@H]2CN(Cc3ccccn3)C[C@@H]2N1CCCc1ccc(F)cc1 | 15.1%
13 | O=C1OCCN1CCSc1nnnn1CC(F)(F)F | 42.4%
14 | CN(C)c1ccc(CNC(=O)NCCc2cn3ccccc3n2)cn1 | -10.6%
15 | O=C(O)c1cc2c(nc1-c1ccncc1)CCN(C1CCOC1)CC2 (stereo not drawn) | -28.2%
16 | CCc1nc(C2CCCN2CC(=O)Nc2cc(C)no2)no1 (stereo not drawn) | -14.7%
17 | O=C(c1cc(F)cc2[nH]cnc12)N1CCCCC1Cn1cccn1 (stereo not drawn) | 77.4%

Row | SMILES | INHIBITION
18 | Cc1cccc(CN2C[C@@H]3OCCN(c4ccnc(N(C)C)n4)[C@@H]3C2)c1 | 77.5%
19 | O=S(=O)(CCCN1CCCC(Cn2cncn2)C1)c1ccccc1 (stereo not drawn) | 7.67%
20 | Cc1ccc2c(c1)C(N(C)C)CC21CCN(CCO)CC1 (stereo not drawn) | -57.1%
21 | Cc1cnc2c(c1NCc1ccncc1)c(=O)n(C)c(=O)n2C | -14.6%
22 | Cc1ncsc1CCC(=O)N1CCCC1c1cccnc1 (stereo not drawn) | -2.79%
23 | O=C1CCCN1CC1CN(CC2CCOCC2)Cc2nccn2C1 (stereo not drawn) | 57.4%
24 | Cc1nn(C)c(N2CCOCC2)c1CNCc1cscn1 | 27.0165%
25 | O=C1CN(C(=O)C2CN(c3cccc(F)c3)CCO2)CCN1 (stereo not drawn) | 13.35%
26 | COCCCN1CC2(CCN(Cc3cc(C(C)C)no3)CC2)CC1=O | 41.2%
27 | c1ccc2nc(N3CCCCC3)c(NCc3nnc4n3CCC4)nc2c1 | 0.897%
28 | Cc1cnc2c(c1NCc1ccc(F)cc1)c(=O)n(C)c(=O)n2C | 51.2%
29 | CNC(=O)C1CCCCN1C(=O)c1n[nH]c(=O)c2ccccc12 (stereo not drawn) | 8.53%
30 | CCc1nnc(CN2CCOC(Cn3cc(C)cn3)C2)o1 (stereo not drawn) | 15.5%
31 | Cc1nc(CN(C)CC2CCCN(CCc3ccc(Cl)cc3)C2)n(C)n1 (stereo not drawn) | 39.3%
32 | CN1CC2(CCN(S(=O)(=O)C3CC3)CC2)c2ccccc21 | 58.5%
33 | Cn1cc(NC(=O)CCc2ccsc2)ccc1=O | 59.3%
